Most compounds without a hit are left out; they make up all but 12% or so of the library.
ALDH1A1 block: qHTS Assay for Inhibitors of Aldehyde Dehydrogenase 1 (ALDH1A1). Purified ALDH1A1, NADH fluorescence, propionaldehyde substrate. Potency, µM (titrated, usually from 75.3 µM), inactives show top-dose activity, negative = inhibition, actives largely listed as inhibitors. 220,000 tested, 7.3% active. AID 1030, 2008; active = well fitted inhibition curve with a large enough effect, not every such curve was filed as active; inconclusive = small, poorly fitted or top-dose-only effect, or another doubt; inactive = no such curve, though single readings can be large or run the other way;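 also: plate controls were no enzyme wells and a reference inhibitor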
Gal4-VP16 FLuc: VP16 counterscreen qHTS for inhibitors of ROR gamma transcriptional activity; Drosophila S2 Gal4-VP16 UAS-luciferase, luminescence, 20 h; Potency, µM (titrated, usually from 53.6 µM), for the others: at the top dose activity, negative = inhibition, hits mostly inhibitors; AID 2546, 2010; 310,000 tested, 3.5% active;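 also: Gal4-VP16 expression switched on by copper sulfate through the metallothionein promoter; nearly all actives have a fitted effect of over 50% in size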
RORgamma inh: qHTS for inhibitors of ROR gamma transcriptional activity; Potency, µM (doses to about 53.6 µM), without a hit: top-dose activity change, negative = inhibition, usual class: inhibitors; Drosophila S2 Gal4-RORgamma UAS-luciferase reporter, 20 h; 310,000 tested, 5.4% active; Nuclear receptor ROR-gamma (Mus musculus), P51450; also: nearly all actives have a fitted effect of over 60% in size
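Drosophila S2 cells stably expressing Gal4-DBD/mouse RORγ fusion under metallothionein promoter plus UAS-luciferase; compound 1 h, then 700 uM CuSO4 induction for 20 h at ambient temperature; inhibition read as reduced luminescence.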
Sfp inh: qHTS Assay for Inhibitors of Bacillus subtilis Sfp phosphopantetheinyl transferase (PPTase); 4'-phosphopantetheinyl transferase ffp (Bacillus subtilis), Q9F4F7; Biochemical Sfp PPTase activity, qHTS; Potency, µM, for inactives: largest response in the series, negative = inhibition, usual class: inhibitors; 310,000 tested, 3.5% active; AID 1490, 2009;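 also: the enzyme is Sfp with the accession as filed and its product quenches rhodamine fluorescence; 0% = enzyme reaction without inhibitor and -100% = no enzyme wells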
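Fluorescence-quenching assay with 15 nM Sfp, 5 uM rhodamine-CoA and 12.5 uM BHQ-2-labelled ybbR peptide in pH 7.6 Hepes/MgCl2 buffer. Enzyme was pre-incubated with compound for 15 min at room temperature. Rate was taken from the 30-min fluorescence change (525/598 nm).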
PLK1 PBD block: qHTS for Inhibitors of PLK1-PDB (polo-like kinase 1 - polo-box domain): Primary Screen; Serine/threonine-protein kinase PLK1 (Homo sapiens), P53350; Plk1 PBD binding of FITC phosphopeptide, fluorescence polarization; Potency, µM, for the others: max response, negative = inhibition, usual class: inhibitors; 360,000 tested, 2.8% active; AID 720504, 2013; also: series mostly up to about 57 µM; nearly all actives have a fitted effect of over 65% in size
Target sequence (P53350 whole entry, looked up, the tested form may be a part): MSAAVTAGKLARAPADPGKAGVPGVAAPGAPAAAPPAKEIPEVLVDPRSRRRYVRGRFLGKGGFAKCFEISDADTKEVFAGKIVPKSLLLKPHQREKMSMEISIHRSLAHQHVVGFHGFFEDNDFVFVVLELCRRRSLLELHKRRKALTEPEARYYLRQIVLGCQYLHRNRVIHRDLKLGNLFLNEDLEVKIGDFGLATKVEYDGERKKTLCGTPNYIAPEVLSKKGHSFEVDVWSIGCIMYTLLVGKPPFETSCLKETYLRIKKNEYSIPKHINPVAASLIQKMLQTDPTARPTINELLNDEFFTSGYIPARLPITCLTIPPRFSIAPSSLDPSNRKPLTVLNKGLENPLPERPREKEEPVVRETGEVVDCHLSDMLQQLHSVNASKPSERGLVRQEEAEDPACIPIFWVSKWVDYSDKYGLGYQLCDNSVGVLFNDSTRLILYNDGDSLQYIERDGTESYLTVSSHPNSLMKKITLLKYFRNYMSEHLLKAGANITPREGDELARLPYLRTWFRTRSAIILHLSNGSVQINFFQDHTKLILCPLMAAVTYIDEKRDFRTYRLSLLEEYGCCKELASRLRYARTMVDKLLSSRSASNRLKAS
* = called active by the depositor; u = inconclusive; x = no result shown; [ ] = dose if it differs, or a comment. Unless noted, calls follow the shape of the dose curve; as a rule, active = well fitted curve in the direction sought with a large enough effect; inconclusive = small, poorly fitted or top-dose-only effect, or another doubt; inactive = no such curve, though single readings can be large; an effect the other way counts as inactive or inconclusive. Unless noted, % is scaled to controls: 0 for no effect and ±100 for the full control effect; potency is read from the fitted curve at half-maximal effect.

SMILES | ALDH1A1 block | Gal4-VP16 FLuc | RORgamma inh | Sfp inh | PLK1 PBD block
Cc1ccc(C(=O)C2CN(C)CC2C(=O)c2ccc(C)cc2)cc1 (stereo not drawn) | -0.1% | -3.9% | -6.7% | 17.4% | -9.0%
CN(C)[C@@H](Cc1ccccc1)c1ccccc1 | x | -0.3% | -1.7% | 24.0% | x
COc1ccc(C(=O)CN2CCCCC2)cc1 | u | -21.8% | 2.1% | 10.9% | -8.5%
C[C@]12[C@H](O)CC3C(CC[C@@H]4C[C@@H](O)CC[C@]34C)[C@@]1(O)CC[C@@H]2C1=CC(=O)OC1 (stereo partly drawn) | 4.1% | -3.5% | -7.0% | 4.7% | x
Fc1ccccc1-c1n[nH]c(=S)n1Cc1ccccc1 | x | 11.2µM* | 7.08µM* | 7.9% | -12.6%
CCOC(=O)N(C)C(=O)CSP(=S)(OCC)OCC | x | 7.0% | -9.3% | u | x
CCOc1cc(C=C2C(=O)NC(=O)NC2=O)ccc1OS(=O)(=O)c1ccccc1 | u | -5.2% | -14.0% | 50.1µM* | 3.36µM*
Cc1cccc(-n2c(=S)[nH]c3ccccc3c2=O)n1 | 3.5% | u | 12.6µM* | 50.1µM* | -13.8%
CNC(C)C1CC[C@H](N)[C@@H](OC2C(N)C[C@H](N)[C@@H](OC3OC[C@](C)(O)C(NC)[C@H]3O)C2O)O1 (stereo partly drawn) | 2.0% | 4.0% | 11.7% | 0.5% | x
Cc1cccc(-n2c(C)n[nH]c2=S)c1C | 1.4% | u | 15.8µM* | -14.0% | -14.9%
CC[N+](=O)[O-] | 5.1% | 5.4% | -3.0% | x | x
OCCBr | 5.0% | -3.0% | 4.4% | x | x
CN1C(=O)C(=Cc2coc3ccccc3c2=O)C(=O)N(C)C1=O | 0.891µM* | -13.5% | 12.3% | -19.8% | 18.9µM*
CN1CCN(c2ccc(Cl)cc2N)CC1 | 10.3% | -2.8% | -5.6% | -6.5% | -0.7%
CCOC(=O)c1ccc(N2C(=O)CC(N3CCC(O)(c4ccc(Cl)cc4)CC3)C2=O)cc1 (stereo not drawn) | 7.94µM* | -23.2% | 23.0% | 7.8% | -3.8%
C=C(C)c1cc2cc(C(C)=O)c(O)cc2o1 | 11.5% | -7.7% | u | -18.5% | x
Cc1cccc(-n2c(O)c(/C=N/NC(=O)c3ccncc3)c(=O)[nH]c2=O)c1 | x | -10.3% | 35.5µM* | -1.3% | -9.8%
CSc1ccc2c(c1)c(CCN)c(C)n2Cc1ccccc1Cl | 17.6%[13.5 µM] | x | x | x | x
O=C(c1cc(-c2cccc(Cl)c2)on1)N1CCOCC1 | x | u | 22.2% | 5.0% | -9.5%
CN(C)c1ccc(C=C2C(=O)NC(=S)NC2=O)cc1 | x | x | x | x | 2.67µM*
CC(=O)O[C@@H]1CN2CCC1CC2 | 8.9% | 3.3% | -3.9% | 6.6% | x
Cn1c(=O)oc2cc(NC(=O)CCl)ccc21 | x | u | u | 10.0% | -19.9%
CCOc1ccc(C=C2C(=O)NC(=S)NC2=O)cc1OCC | x | x | x | x | 8.44µM*
C[C@]12CC[C@H](O)C[C@H]1CCC1C2CC[C@]2(C)[C@@H](c3ccc(=O)oc3)C[C@H]3O[C@]132 (stereo partly drawn) | x | 0.9% | 9.3% | 0.4% | x
CN1CC[C@@]2(c3cccc(O)c3)Cc3nc4ccccc4cc3C[C@H]2C1 | -1.7% | -10.6% | -17.0% | 79.4µM* | x
COc1ccc(CC(=O)Nc2ccc(C#N)c(Cl)c2)cc1S(=O)(=O)N1CCOCC1 | x | -17.6% | 4.9% | 50.1µM* | 4.1%
NCCc1c[nH]c2ccc(O)cc12 | 11.3% | 11.1% | 3.1% | 27.2% | x
CCN1C[C@@]2(OC(=O)c3ccccc3NC(C)=O)CCC(OC)[C@@]34C5CC6C(OC)C[C@@](O)(C(CC23)[C@@H]14)C5(O)C6OC (stereo partly drawn) | -14.3% | -23.0% | -16.6% | 13.2% | x
CCC12CCCN3CCC4(c5ccc(OC)c(O)c5N(C(C)=O)C4CC1)C32 (stereo not drawn) | 1.2% | u | 33.5% | 11.6% | x
